# In PubChem BioAssay AID1275 (Emory University Molecular Libraries Screening Center, 2008):
# Among all 1,000 compounds or so, about 160 (16%) were called active. No rule for the calls is given here. The list shows a part of the results.
# Target: Neutrophil cytosol factor 1 (Homo sapiens) (UniProt P14598)
# Experiment: p47phox binding inhibitors, dose response, biochemical, NADPH oxidase regulatory subunit, fluorescence polarization (AID 1275)
# Conditions: at 12.5 µM
# Sequence of Neutrophil cytosol factor 1 (Homo sapiens) (P14598 whole entry, looked up): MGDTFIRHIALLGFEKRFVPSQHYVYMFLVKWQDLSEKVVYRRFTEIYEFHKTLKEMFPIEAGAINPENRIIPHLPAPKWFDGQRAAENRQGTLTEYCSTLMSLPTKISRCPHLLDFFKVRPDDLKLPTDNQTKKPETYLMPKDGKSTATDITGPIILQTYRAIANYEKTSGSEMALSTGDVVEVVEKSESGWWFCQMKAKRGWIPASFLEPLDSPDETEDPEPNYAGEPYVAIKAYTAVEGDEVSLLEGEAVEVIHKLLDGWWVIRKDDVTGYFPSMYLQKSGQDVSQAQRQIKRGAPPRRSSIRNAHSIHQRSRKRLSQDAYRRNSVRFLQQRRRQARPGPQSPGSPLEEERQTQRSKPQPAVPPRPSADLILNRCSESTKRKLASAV
row,SMILES,"percent of control, lower = inhibition"
1,O=C1NC(=O)N(Cc2ccc(F)cc2)C(=O)/C1=C\c1ccc(N2CCCC2)cc1,-40.7 (active)
